Records with an inconclusive call do not appear. Activity calls are given as the source filed them. Calls come from the whole dose curve.
Biological target: Peroxisome proliferator-activated receptor delta (Homo sapiens) (UniProt Q03181)
Test: qHTS assay for small molecule agonists of peroxisome proliferator-activated receptor delta signaling (AID 588534)
Conditions: HEK293T PPARdelta-UAS-bla, beta-lactamase ratio, 18 h; series mostly up to 76.7 µM
Procedure, shortened: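 Cell-based beta-lactamase reporter assay run in agonist mode: cells seeded and incubated 5 hrs at 37 C, compounds added and incubated 18 hrs at 37 C. CCF4 dye fluorescence read after 2 hrs at RT; EC50 and efficacy from Hill fits.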

Chain of Peroxisome proliferator-activated receptor delta (Homo sapiens) (Q03181 whole entry, looked up): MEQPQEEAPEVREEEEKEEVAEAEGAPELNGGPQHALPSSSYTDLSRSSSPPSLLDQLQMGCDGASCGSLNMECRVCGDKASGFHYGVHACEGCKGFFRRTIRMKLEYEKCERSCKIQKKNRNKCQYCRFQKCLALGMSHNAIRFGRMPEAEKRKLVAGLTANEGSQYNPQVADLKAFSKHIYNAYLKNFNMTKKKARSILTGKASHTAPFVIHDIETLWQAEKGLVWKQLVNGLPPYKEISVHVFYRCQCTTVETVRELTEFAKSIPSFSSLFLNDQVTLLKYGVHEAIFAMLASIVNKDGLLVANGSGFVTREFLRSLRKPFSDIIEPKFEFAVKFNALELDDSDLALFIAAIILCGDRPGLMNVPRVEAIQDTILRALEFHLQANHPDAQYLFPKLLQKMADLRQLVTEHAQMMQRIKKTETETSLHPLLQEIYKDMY

Row | SMILES | outcome
1 | Cc1cc(C(=O)O)ccc1[N+](=O)[O-] | inactive
2 | CCN(CC)c1cccc(O)c1 | inactive
3 | Nc1nc(N)nc(-c2ccccc2)n1 | inactive
4 | Oc1ccc2cc(SSc3ccc4cc(O)ccc4c3)ccc2c1 | inactive
5 | CCCCC(CC)COC(=O)/C=C\C(=O)OCC(CC)CCCC (stereo not given) | inactive
6 | O=C(O[C@@H](C(=O)O)[C@@H](OC(=O)c1ccccc1)C(=O)O)c1ccccc1 | inactive
7 | Cc1c(N)cccc1[N+](=O)[O-] | inactive
8 | CCCCCCCCC/C=C/CC1CC(=O)OC1=O (stereo not given) | inactive
9 | CC1(C)C(=O)NC(=O)N1CO | inactive
10 | CCCOCC(C)O (stereo not given) | inactive
11 | CC/C=C/C#N | inactive
12 | C=C(C)C(=O)OCCC[Si](Cl)(Cl)Cl | inactive
13 | NCCCCCCN | inactive
14 | CC(=O)OCc1ccco1 | inactive
15 | CC1(N)CCC(C(C)(C)N)CC1 (stereo not given) | inactive
16 | C=CC(=O)OCCOc1ccccc1 | inactive
17 | Cc1cc(Nc2ccc(O)cc2)ccc1N | inactive
18 | OC(CCl)CCl | inactive
19 | CN(C)CCCNCCCN | inactive
20 | C/C=C/C=C/C=O | inactive

Row | SMILES | outcome
21 | CC1CCC(C(C)C)C(O)C1 (stereo not given) | inactive
22 | O=[N+]([O-])c1cccc(Cl)c1 | inactive
23 | CC1(C)CC(N)CC(C)(CN)C1 (stereo not given) | inactive
24 | C=Cc1ccccn1 | inactive
25 | CCN(Cc1cccc(S(=O)(=O)O)c1)c1ccc(C(=C2C=CC(=[N+](CC)Cc3cccc(S(=O)(=O)[O-])c3)C=C2)c2ccccc2)cc1 | inactive
26 | ClCCCl | inactive
27 | CCOc1cc(OCC)c(C(C)=O)cc1OCC | inactive
28 | O=C(Cl)c1c(Cl)cccc1Cl | inactive
29 | CC1=CC(=O)CC(C)(C)C1 | inactive
30 | Cc1ccc2ncccc2c1 | inactive
31 | CCCCCCN | inactive
32 | CCCCCCCCCCCCCC(=O)OC | inactive
33 | C=C(C#N)C(=O)OCC | inactive
34 | c1ccc2n[nH]nc2c1 | inactive
35 | C=CC(=O)NC(C)(C)CS(=O)(=O)O | inactive
36 | CNc1ccc(O)cc1 | inactive
37 | CCCCCCCC/C=C\CCCCCCCCO | inactive
38 | Cc1cccc(C)c1[N+](=O)[O-] | inactive
39 | CCCC=O | inactive
40 | NC(=O)CCCCC(N)=O | inactive
